A selection: hits, their analogues and other compounds. The true share with any hit is near 3.2%.
PHOSPHO1 inh = PubChem AID 1565; recombinant PHOSPHO1, absorbance phosphatase assay; inhibition, % at 13.3 µM; hit rate 1.1% among 290,000; Phosphoethanolamine/phosphocholine phosphatase (Homo sapiens), Q8TCT1; in the data active = inhibition above about 60%
CHT inh = inhibitors of human choline transporter CHT. High affinity choline transporter 1 (Homo sapiens), Q9GZV3. CHT-expressing cells, membrane potential dye, choline response; active compounds read low. B-score at 10 µM. hit rate 0.86% among 310,000;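 active = B-score over 3 SD under the library average, and starting fluorescence ratio not unusually high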;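 also: choline stimulus applied at its EC90 after an EC20 pre-addition; B-score computed on integrated fluorescence ratio after choline addition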
Target sequence (Q9GZV3 whole entry, looked up): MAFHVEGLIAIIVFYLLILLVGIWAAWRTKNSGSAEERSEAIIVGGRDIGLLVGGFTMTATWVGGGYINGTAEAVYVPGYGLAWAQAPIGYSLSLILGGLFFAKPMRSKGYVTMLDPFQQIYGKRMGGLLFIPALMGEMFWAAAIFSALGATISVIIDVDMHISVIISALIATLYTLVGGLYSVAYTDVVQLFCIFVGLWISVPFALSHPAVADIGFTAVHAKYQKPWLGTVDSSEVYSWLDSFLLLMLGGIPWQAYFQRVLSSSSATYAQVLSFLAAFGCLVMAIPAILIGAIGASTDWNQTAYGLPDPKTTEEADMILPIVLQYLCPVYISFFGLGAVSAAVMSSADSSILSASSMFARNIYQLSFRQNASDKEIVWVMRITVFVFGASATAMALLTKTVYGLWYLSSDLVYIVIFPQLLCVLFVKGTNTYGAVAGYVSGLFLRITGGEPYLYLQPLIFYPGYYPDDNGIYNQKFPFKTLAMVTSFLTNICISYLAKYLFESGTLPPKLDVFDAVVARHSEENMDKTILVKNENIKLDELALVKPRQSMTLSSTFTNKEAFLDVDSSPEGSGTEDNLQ
TMEM16A act = TMEM16A chloride channel activators or potentiators, primary screen, cell-based, HTS; Anoctamin-1 (Mus musculus), Q8BHY3; hit rate 0.3% among 340,000; B-score at 10 µM; HEK293 TMEM16A/YFP-H148Q/I152L, iodide quench fluorescence; active compounds read low; AID 623877, 2012;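 active = fluorescence-ratio B-score plate-corrected deviation score at least 3 library SD below zero, with starting fluorescence score within 5 deviations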;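 also: channel opened by trigger with iodide after compound preincubation; score built on the fluorescence ratio of max minus min over baseline; more negative score means more quench and so TMEM16A activation or potentiation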
HDAC3 inh = HDAC3 deacetylase inhibitors, primary screen, biochemical, fluorescence, cell-free homogeneous. hit rate 0.15% among 320,000. recombinant HDAC3, fluorogenic peptide/trypsin coupled. Histone deacetylase 3 (Homo sapiens), O15379. inhibition, % at 8.3 µM; in the data active = inhibition above about 26%, passing the limit was not always enough
CHT PAM = CHT positive allosteric modulators, primary screen, cell-based, membrane potential dye, choline EC20; hit rate 0.49% among 310,000; CHT-expressing cells; active compounds read high; LV-AA mutant CHT in HEK293 cells; High affinity choline transporter 1 (Homo sapiens), Q9GZV3; B-score at 10 µM;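 active = initial fluorescence not abnormally high and integrated response B-score, plate-corrected, over 3 SD above library mean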
TMEM16A inh = TMEM16A chloride channel inhibitors, primary screen, cell-based, HTS. Anoctamin-1 (Mus musculus), Q8BHY3. HEK293 TMEM16A/YFP iodide influx fluorescence, ionomycin. normalized B-score (activity score, 25-100; higher = stronger inhibition) at 10 µM. hit rate 1.2% among 310,000. AID 588511, 2011;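 active = ratio plate-corrected score three or more library SD toward inhibition, starting fluorescence score within five deviations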;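 also: score derived from kinetic fluorescence span divided by baseline fluorescence per well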
A number is an active result; i = inactive; nt = not tested or not shown.

SMILES | PHOSPHO1 inh | CHT inh | TMEM16A act | HDAC3 inh | CHT PAM | TMEM16A inh
CC1CN(C(=O)Cn2cc(S(=O)(=O)CC(=O)N3CCOCC3)c3ccccc32)CC(C)O1 (stereo not drawn) | 66 | i | i | i | i | i
O=C(Nc1ncc([N+](=O)[O-])s1)c1ccccc1Br | i | i | i | i | i | 100
C=CCSc1nc(-c2ccc(OC)cc2)c(C#N)c(=O)n1CC=C | 60.0 | nt | i | nt | nt | nt
COc1ccc(OC)c(/C=C2\SC(N3CCCC(C)C3)=NC2=O)c1 (stereo not drawn) | nt | i | i | i | i | 100
Cc1cc(C(=O)OCC(=O)NCc2ccco2)c(C)n1-c1ccc(F)cc1 | i | -6.3 | i | i | i | i
COc1ccc(NC(=S)NCCCN2CCOCC2)cc1 | i | i | i | i | i | i
S=c1[nH]ncn1/N=C/c1ccc(Br)cc1 | 96.3 | i | i | i | i | i
COc1cc2nc(CN3CCN(S(=O)(=O)c4ccc(Cl)cc4)CC3)[nH]c(=O)c2cc1OC | i | i | -39 | i | i | i
CCOc1ccccc1N1CCN(C(=O)Cc2ccc(S(=O)(=O)N3CCOCC3)s2)CC1 | nt | i | i | i | i | i
CCOC(=O)c1cc([N+](=O)[O-])c([N+](=O)[O-])cc1NC(C)=O | i | -5.9 | i | i | i | i
COc1cccc(Oc2ccc(N/C=C/C(=O)C(C)(C)C)cc2)c1 | i | i | i | i | i | 25
Brc1cc(Br)c2nc(-c3ccc(N4CCOCC4)cc3)ccc2c1 | i | nt | i | nt | nt | nt
O=C(Nc1cccc(/C=C/c2ccccn2)c1)c1ccc(-n2cncn2)c([N+](=O)[O-])c1 | nt | i | i | i | i | 25
COc1ccc(Cl)cc1-c1nc(N)nc(N(C)C)n1 | i | i | i | i | i | i
COC(=O)C1=C(C)NC(=S)NC1c1ccc(-c2cccc(Cl)c2)o1 (stereo not drawn) | i | i | i | 29 | i | i
Cc1cc(O)c2c(CN3CCN(Cc4ccccc4)CC3)cc(=O)oc2c1 | i | i | i | i | i | i
CC(C)c1ccc(OCc2ccc(C(=O)N3CCN(c4ccccn4)CC3)cc2)cc1 | i | i | i | i | i | 100
O=C(NC1CC1)c1ccc(CS(=O)(=O)c2c(Cl)cccc2Cl)o1 | i | i | i | i | i | i
FC(F)(F)c1cccc(N2Cc3ccccc3C2)c1 | i | i | i | i | i | i
COc1ccc(CN2C(=O)c3cccnc3C2=O)cc1S(=O)(=O)N1CCOc2ccccc21 | i | i | i | i | i | i
N#Cc1cccnc1N1CCN(C(=O)c2ccc3c(c2)S(=O)(=O)c2ccccc2C3=O)CC1 | nt | i | i | i | i | i
C=CCC[C@@H](Cc1ccc(F)cc1)C(=O)OC[C@@H](Cc1c[nH]c2ccccc12)NC(=O)[C@H](CC=C)CC(=O)N(CCO)Cc1ccccc1 | nt | nt | i | 51 | nt | nt
O=c1cc(-c2ccc(O)c(O)c2)oc2cc(O[C@@H]3O[C@H](CO)[C@@H](O)[C@H](O)[C@H]3O)cc(O)c12 | nt | nt | -16 | i | nt | nt
C/C(=C\c1cc2ccccc2o1)C1Nc2cccc3cccc(c23)N1 | nt | nt | -18 | i | nt | nt
CCC1COCCS(=O)(=O)N1Cc1ccccc1 (stereo not drawn) | i | i | i | i | i | i
SMILES | PHOSPHO1 inh | CHT inh | TMEM16A act | HDAC3 inh | CHT PAM | TMEM16A inh
O=C(Nc1cccnc1)Nc1ccccn1 | i | i | -6.4 | i | i | i
COc1cc(SC)ccc1C(=O)Nc1ccc2c(c1)OCCO2 | i | i | i | i | i | i
COc1ccc(C=C(c2nc3ccccc3s2)c2nc3ccccc3s2)cc1O | i | i | i | i | i | i
COc1ccc(C2=NS(=O)(=O)N(C)C(C(=O)Nc3ccc4c(c3)OCO4)=C2)cc1 | i | i | i | i | i | i
C=CCSc1nnc(-c2ccccc2N=Cc2c(C)[nH]n(-c3ccccc3)c2=O)c(=O)[nH]1 | 69 | i | i | i | i | i
CCN(CC(O)Cn1c2ccccc2c2ccccc21)S(=O)(=O)c1ccc(F)cc1 (stereo not drawn) | i | i | i | 30 | i | i
Cc1ccc2c(c1)c1c3n2CCN(CC(N)=O)C3CCC1 (stereo not drawn) | i | i | i | i | i | i
CCOc1ccccc1C(=S)NC1CCCCC1 | i | i | i | i | i | i
Cc1oc(-c2ccc(F)cc2)cc1-c1nn2c(-c3ccoc3C)nnc2s1 | 98 | i | i | i | i | i
NS(=O)(=O)c1ccc(-c2ccc(/C=C3\SC(=S)N(C4CCS(=O)(=O)C4)C3=O)o2)cc1 (stereo not drawn) | i | i | -5 | i | i | i
Cc1ccc2[nH]c(=S)cc(C)c2c1 | 88.7 | i | i | i | i | i
Cc1cccc(NC(=O)C(=O)NCCc2c[nH]c3ccccc23)c1C | i | i | -5.6 | i | i | i
Oc1ccc(Nc2ccnc3cc(Cl)ccc23)cc1 | i | i | i | i | i | i
COc1ccccc1C(=O)NCC(=O)OCc1ccc(Br)cc1 | i | i | i | i | i | i
Cc1c(/C=N/NC(=O)C(NC(=O)c2ccc3c(c2)OCO3)C(C)C)c2ccccc2n1C (stereo not drawn) | i | i | -5.7 | i | i | i
Cc1ccc(-c2csc3ncn(CC#N)c(=O)c23)cc1C | nt | i | i | i | i | i
CSC1=N/C(=C\c2ccc(C)s2)C(=O)S1 | i | i | i | i | i | i
Cc1nc(C)c(C(=O)Nc2nc3c(C)cccc3s2)o1 | i | i | i | i | i | i
Cc1cccc(C)c1-n1cccc1/C=C1\SC(=S)N(c2cccc(C(=O)O)c2)C1=O | i | i | i | i | i | 100
O=c1c2c3c(sc2nc2n1CCCCC2)CCCC3 | 76 | i | i | i | i | i
COc1cc(C=C(c2nc3ccccc3s2)c2nc3ccccc3s2)ccc1O | i | i | -6.67 | i | i | i
Cc1ccccc1OCc1nnc(SCC(=O)Nc2ccc3nc(SCC(=O)NC(C)(C)C)sc3c2)n1C | i | i | i | i | i | 100
Nn1c(COc2cccc(Br)c2)nnc1SCC(=O)N1CCc2ccccc2C1 | 82 | i | i | i | i | i
COC(=O)C(Nc1ccccc1Cl)(c1cc(C)c(O)c(C)c1)C(F)(F)F (stereo not drawn) | i | i | i | i | i | 100
O=C(Nc1ccccc1)c1ccc(NCc2ccco2)c(S(=O)(=O)N2CCOCC2)c1 | i | i | i | i | i | i
c1ccc2sc(SN3CCOCC3)nc2c1 | 66 | i | i | i | i | i
CC(C)C(NC(=O)c1ccc2c(c1)OCO2)C(=O)N/N=C/c1cccs1 (stereo not drawn) | i | i | i | i | i | i
